Test results from PubChem BioAssay.
Unmarked numbers belong to inactive results. Active and inactive are the calls of the source.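 Rule for the calls, unless noted: active = mean inhibition above 46.5%, the solvent-only control mean plus 3 SD; inactive = the rest.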

Key:
[1] = test system: transactivating tegument protein VP16 (Human herpesvirus 1); assay: VP16 transactivation reporter inhibitors, counter-screen for SRC2 inhibitor project, cell-based, luminescence, single concentration (AID 652007; in the data active = inhibition above about 36%); details: cell-based VP16 transactivation luciferase reporter, at 8.9 µM, hits give high values
[2] = target: Nuclear receptor coactivator 2 (Homo sapiens) (UniProt Q15596); assay: SRC2 coactivator transcriptional activity inhibitors, confirmation, cell-based, luminescence, HEK293, triplicate (AID 652008); details: HEK293 GAL4-SRC2 luciferase reporter, at 8.9 µM, hits give high values;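 note: 0% = DMSO-treated cells and 100% = Gossypol at 36 µM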
Nuclear receptor coactivator 2 (Homo sapiens), sequence (Q15596 whole entry, looked up, the tested form may be a part): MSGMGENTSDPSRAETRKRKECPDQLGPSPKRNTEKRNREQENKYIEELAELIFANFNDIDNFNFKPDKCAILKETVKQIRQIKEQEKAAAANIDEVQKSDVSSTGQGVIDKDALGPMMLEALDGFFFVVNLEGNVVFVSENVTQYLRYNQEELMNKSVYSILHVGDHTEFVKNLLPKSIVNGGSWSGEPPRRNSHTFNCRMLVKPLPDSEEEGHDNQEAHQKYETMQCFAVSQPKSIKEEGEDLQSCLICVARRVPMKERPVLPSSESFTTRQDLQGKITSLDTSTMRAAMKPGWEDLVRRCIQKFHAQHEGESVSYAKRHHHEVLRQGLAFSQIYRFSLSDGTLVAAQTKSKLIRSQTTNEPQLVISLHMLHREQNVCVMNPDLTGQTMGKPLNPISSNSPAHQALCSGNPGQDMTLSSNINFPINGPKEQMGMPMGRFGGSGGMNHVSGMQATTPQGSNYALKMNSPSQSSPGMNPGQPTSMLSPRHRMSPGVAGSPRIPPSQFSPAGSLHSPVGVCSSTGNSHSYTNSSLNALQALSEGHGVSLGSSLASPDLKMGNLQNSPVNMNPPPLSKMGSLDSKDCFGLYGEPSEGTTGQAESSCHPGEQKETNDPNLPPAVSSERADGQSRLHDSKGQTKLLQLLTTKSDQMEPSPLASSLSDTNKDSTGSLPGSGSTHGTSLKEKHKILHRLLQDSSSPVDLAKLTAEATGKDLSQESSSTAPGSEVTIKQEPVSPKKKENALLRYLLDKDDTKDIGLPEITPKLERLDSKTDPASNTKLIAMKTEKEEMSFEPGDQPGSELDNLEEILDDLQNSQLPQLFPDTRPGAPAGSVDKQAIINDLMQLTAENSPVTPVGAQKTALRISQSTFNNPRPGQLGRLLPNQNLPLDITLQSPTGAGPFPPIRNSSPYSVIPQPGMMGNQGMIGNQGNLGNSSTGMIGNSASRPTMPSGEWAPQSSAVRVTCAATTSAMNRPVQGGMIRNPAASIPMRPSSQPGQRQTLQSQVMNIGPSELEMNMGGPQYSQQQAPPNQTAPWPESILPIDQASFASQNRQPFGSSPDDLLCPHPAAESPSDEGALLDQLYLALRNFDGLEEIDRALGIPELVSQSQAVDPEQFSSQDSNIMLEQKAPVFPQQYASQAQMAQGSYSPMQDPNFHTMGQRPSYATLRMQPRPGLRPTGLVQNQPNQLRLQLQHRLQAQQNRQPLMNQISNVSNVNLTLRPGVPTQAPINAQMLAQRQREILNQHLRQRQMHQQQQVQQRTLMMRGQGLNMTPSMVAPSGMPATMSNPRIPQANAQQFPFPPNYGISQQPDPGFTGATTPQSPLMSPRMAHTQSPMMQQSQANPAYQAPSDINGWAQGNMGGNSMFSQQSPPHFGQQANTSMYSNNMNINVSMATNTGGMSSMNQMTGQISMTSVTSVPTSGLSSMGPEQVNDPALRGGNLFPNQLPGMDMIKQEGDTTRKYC

Row | Compound | inhibition [1] | inhibition [2]
1 | CC(=O)N(CCc1ccccc1)c1ccc2c(c1)C1CC2CCN1C(=O)OCc1ccccc1 (stereo unspecified) | 17% | 18.6%
2 | CCc1ccc(/C=C2\SC(=S)N(CCC(=O)NC3=NCCS3)C2=O)cc1 | -67.3% | 75% (active)
3 | CCN1CCN(C(c2ccc(C(F)(F)F)cc2)c2ccc3cccnc3c2O)CC1 (stereo unspecified) | -15.7% | 13.2%
4 | O=C(CCCN1C(=O)/C(=C/c2ccc3c(c2)OCO3)SC1=S)Nc1ccc(C(=O)O)cc1 | 53.6% (active) | 36.2%
5 | CC1=CC(C)(C)Nc2ccc(OC(=O)c3ccco3)cc21 | -20.4% | 31.6%
6 | COc1ccc(N(C(=O)CCl)C(C(=O)NCCc2ccccc2)c2cccs2)cc1 (stereo unspecified) | 32.7% | 58.1% (active)
7 | O=C(CCCN1C(=O)/C(=C/c2ccccc2Cl)SC1=S)Nc1cccnc1 | -29.3% | -4.66%
8 | COc1ccc(CCNc2nnc(Sc3nnnn3-c3ccccc3)s2)cc1OC | 5.42% | 20.1%
9 | CCCCC(=O)NC(c1ccccc1OC)c1ccc2cccnc2c1O (stereo unspecified) | -16.1% | 28.1%
10 | Cc1ccoc1C(=O)Nc1ccc(CC(=O)O)cc1 | 41.7% (active) | 83.4% (active)
11 | COc1ccccc1C(C)NC(=O)C1CCN(S(=O)(=O)c2cccs2)CC1 (stereo unspecified) | -3.74% | 6.18%
12 | CN1CCN(S(=O)(=O)c2cccc(C(=O)Nc3ccc(Br)cc3Br)c2)CC1 | 12.2% | 12.1%
13 | COc1ccccc1NC(=O)C(C)OC(=O)c1cc2ccccc2[nH]1 (stereo unspecified) | 15.9% | 17.2%
14 | COc1ccc(-n2nc3cc(C)c(N)c(Br)c3n2)cc1 | -67.1% | -140%
15 | CCCc1nc(SCC(=O)Nc2cc(C)on2)c2ccccc2n1 | 1.01% | 10.1%
16 | CCOC(=O)C1CCN(c2ncnc3c2cnn3-c2ccc(OC)cc2)CC1 | -22.3% | 39.2%
17 | COc1ccc(OC)c(CC(=O)Nc2ccc3c(c2)c(=O)n(C)n3Cc2cccc(C(F)(F)F)c2)c1 | -5.16% | -6.44%

Row | Compound | inhibition [1] | inhibition [2]
18 | COCCn1c(-c2ccc(Br)cc2)csc1=Nc1cccnc1 | 10.4% | 20.4%
19 | CCOc1ccc(C(=O)C(CN2CCOCC2)c2ccccc2)cc1 (stereo unspecified) | 14.2% | 42.6%
20 | CC(C)c1nnc(NC(=O)c2nc(S(=O)(=O)Cc3ccccc3F)ncc2Cl)s1 | 16.4% | 48% (active)
21 | CC1CC(C)(C)Nc2ccc(OC(=O)c3ccco3)cc21 (stereo unspecified) | -46.6% | 46.8% (active)
22 | CC(=O)Nc1c([N+](=O)[O-])cc(C)c(Cl)c1[N+](=O)[O-] | -10.7% | 3.8%
23 | CCOC(=O)C1=C[C@@H](c2ccccc2)N(S(=O)(=O)c2ccc(C)cc2)[C@H]1c1ccc(F)cc1 | -7.61% | -5.87%
24 | C=CS(=O)(=O)N(Cc1ccc(F)cc1)C(=C)C(=O)OC | 33.7% | -13.2%
25 | COc1cc(OC)cc(C2=Cc3ccc(OC)cc3C(CC(C)=O)N2c2ccc(C#CC3(O)CCCCC3)cc2)c1 (stereo unspecified) | -2.24% | 19.6%
26 | CC1=C(C(=O)N2CCOCC2)CC(CC(=O)NCCCCc2ccccc2)C(=O)N1Cc1ccc(C(C)(C)C)cc1 (stereo unspecified) | 12.6% | 2.06%
27 | CCn1c(Cl)c(C=O)s/c1=N\S(=O)(=O)c1ccccc1 | 59.6% (active) | 16%
28 | CCCn1c(CC)nc([N+](=O)[O-])c1Sc1ccc(F)cc1 | -3.5% | 13.2%
29 | Cc1cc2c(cc1C)C(=O)NC(C)(C)C2 | 2.03% | 28.2%
30 | CC(C)(C)c1ccc(SCCc2ccncc2)cc1 | -28.2% | -4.99%
31 | O=C1NC(c2ccccc2)Cc2ccncc21 (stereo unspecified) | -6.21% | -28.4%
32 | CC(C)(C)c1nn(-c2ccccc2)c2[nH]c(=O)c(CNc3ccc4c(c3)OCCO4)cc12 | -7.89% | 3.22%
33 | O=C(Nc1nc2ccccc2s1)c1ccc(N2CCCCC2)c([N+](=O)[O-])c1 | -57.5% | 10%
